Measured values published in PubChem BioAssay (EPA / NIEHS).
Records with an inconclusive call do not appear. Activity calls are given as the source filed them. The calls were made as follows, unless noted: active = hit-call score of the fitted dose curve at least 0.9, where 1 is the maximum; inactive = score below 0.9.

Columns and labels:
[1] = target: Paired box protein Pax-6 (Homo sapiens) (UniProt P26367); assay: ATG_Pax6_CIS: Attagene CIS-FACTORIAL HepG2 Assay for human Paired Box 6 (PAX6) (AID 2282956); settings: HepG2 CIS-FACTORIAL PAX6 reporter transcription, RNA readout; actives raise or lower the signal
Method in brief: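 Fluorescent RT-PCR products separated by capillary electrophoresis report PAX6-linked promoter mRNA in HepG2 cells 24 h post-dose. Curves fitted bidirectionally, DMSO as negative control.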

[2] = ATG_PXRE_CIS: Attagene CIS-FACTORIAL HepG2 Assay for human Pregnane X Receptor Element (PXRE) (AID 2282957); settings: HepG2 Attagene CIS-FACTORIAL PXRE reporter, mRNA; actives raise or lower the signal
Method in brief: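 Reporter transcripts under endogenous PXR-responsive cis-regulation quantified from total RNA of transfected HepG2 cells 24 h post-dosing, via RT-PCR with fluorescent primer extension and capillary electrophoresis. Gain or loss of signal fitted against DMSO baseline.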

[3] = ATG_RORE_CIS: Attagene CIS-FACTORIAL HepG2 Assay for human RAR-related Orphan Receptor Element (RORE) (AID 2282959); settings: HepG2 Attagene cis-factorial RORE reporter, mRNA; actives raise or lower the signal
Method in brief: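 Readout: fluorescent reporter mRNA by RT-PCR plus capillary electrophoresis, 24 h after dosing transfected HepG2 cells. Endogenous transcription factor activity on a cis promoter element is measured. Gain or loss of signal fitted against DMSO.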

[4] = ATG_Sox_CIS: Attagene CIS-FACTORIAL HepG2 Assay for human SRY-box transcription factor (SOX) (AID 2282960); settings: HepG2 Attagene cis-factorial SOX reporter, mRNA; actives raise or lower the signal
Method in brief: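 Read-out: fluorescent RT-PCR products of SOX1-linked reporter transcripts resolved by capillary electrophoresis, fitted bidirectionally against DMSO. Transiently transfected HepG2 cells, 24 h after chemical exposure, endogenous transcription factor activity.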

[5] = target: Transcription factor Sp1 (Homo sapiens) (UniProt P08047); assay: ATG_Sp1_CIS: Attagene CIS-FACTORIAL HepG2 Assay for human Specificity Protein 1 (Sp1) (AID 2282961); settings: HepG2 Sp1 cis-reporter transcription, actives raise or lower the signal
Method in brief: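 Read-out: fluorescence of 6-FAM-labeled, HpaI-digested RT-PCR products separated by capillary electrophoresis. HepG2 cells carried transfected cis-element reporter units and were exposed to chemicals for 24 h; gain or loss of signal fitted relative to DMSO.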

[6] = ATG_SREBP_CIS: Attagene CIS-FACTORIAL HepG2 Assay for human Sterol Regulatory Element Binding (SREBP) (AID 2282962); settings: HepG2 Attagene cis-factorial SREBP reporter, mRNA; actives raise or lower the signal
Method in brief: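 Endogenous factor activity is measured in HepG2 through multiplexed reporter units under cis-element control. Following a 24 h incubation, reporter transcripts are reverse-transcribed, PCR-amplified and sized by capillary electrophoresis; activity is fitted in both directions relative to DMSO.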

[7] = target: Signal transducer and activator of transcription 3 (Homo sapiens) (UniProt P40763); assay: ATG_STAT3_CIS: Attagene CIS-FACTORIAL HepG2 Assay for human Signal Transducer and Activator of Transcription 3 (STAT3) (AID 2282963); settings: HepG2, Attagene cis-factorial STAT3 reporter transcription; actives raise or lower the signal
Method in brief: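 Readout is reporter transcript quantified by RT-PCR and capillary electrophoresis, with 6-FAM primer extension and HpaI digestion. Total RNA is taken 24 h after dosing transiently transfected HepG2 carrying cis-regulated reporter units. Bidirectional fit against DMSO.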

[8] = ATG_TA_CIS: Attagene CIS-FACTORIAL HepG2 Assay for human TA Basal Promoter (AID 2282964); settings: HepG2 Attagene CIS-factorial TA basal promoter reporter; actives raise or lower the signal
Method in brief: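 Multiplexed mRNA reporter assay, HepG2, 24 h. Reporter cDNA amplified, 6-FAM primer-extended, HpaI-cut, CE-sized; DMSO = negative control and baseline.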

[9] = ATG_TCF_b_cat_CIS: Attagene CIS-FACTORIAL HepG2 Assay for human T-Cell-Factor with beta-catenin (TCF/b-cat) (AID 2282965); settings: HepG2 TCF/beta-catenin cis-reporter transcription, actives raise or lower the signal
Method in brief: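 Endogenous transcription factor activity is captured through cis-promoter reporter constructs transiently introduced into human HepG2 liver cells. Induced reporter mRNA is measured after 24 h and fitted bidirectionally relative to DMSO.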

[10] = ATG_TAL_CIS: Attagene CIS-FACTORIAL HepG2 Assay for human TAL Basal Promoter (AID 2282966); settings: HepG2 Attagene cis-factorial TAL promoter reporter; actives raise or lower the signal;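 also: background control endpoint measuring basal TAL promoter reporter mRNA not a specific factor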
Method in brief: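 Background-control endpoint: basal TAL promoter reporter transcripts in transiently transfected HepG2, measured 24 h after dosing. Read-out by RT-PCR with fluorescent primer extension and capillary electrophoresis; gain or loss of signal fitted relative to DMSO.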

[11] = ATG_TGFb_CIS: Attagene CIS-FACTORIAL HepG2 Assay for human Transforming Growth Factor (TGF) (AID 2282967); settings: HepG2 Attagene CIS TGFb reporter, mRNA transcription; actives raise or lower the signal
Method in brief: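 Transcript-level reporter readout: HepG2 transfectants, 24 h exposure, RNA to cDNA, reporter-specific PCR, fluorescent primer extension, capillary sizing against ROX standards. Gain- or loss-of-signal relative to DMSO.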

[12] = ATG_VDRE_CIS: Attagene CIS-FACTORIAL HepG2 Assay for human Vitamin D Receptor Element (VDRE) (AID 2282968); settings: HepG2 VDRE cis-reporter transcription, actives raise or lower the signal
Method in brief: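 Readout is VDRE-driven reporter mRNA reflecting endogenous factor activity in human HepG2 cells, sampled 24 h post-dose. Quantification used labelled RT-PCR products separated by capillary electrophoresis; bidirectional analysis relative to DMSO.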

[13] = target: X-box-binding protein 1 (Homo sapiens) (UniProt P17861); assay: ATG_Xbp1_CIS: Attagene CIS-FACTORIAL HepG2 Assay for human X-box Binding Protein 1 (XBP1) (AID 2282972); settings: HepG2 XBP1 cis-element reporter, Attagene multiplex; actives raise or lower the signal
Method in brief: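 Multiplexed cis-reporter readout in transfected HepG2 liver cells. Exposure lasted 24 hours. Activity in either direction was fitted against DMSO as negative control and baseline.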

[14] = ATG_M_19_TRANS: Attagene TRANS-FACTORIAL HepG2 Assay for M19 Transcription Factor (Internal Marker) (AID 2282974; active = hit-call score of the fitted dose curve at least 0.9, where 1 is the maximum); settings: HepG2 Attagene TRANS-FACTORIAL M19 internal marker reporter
Method in brief: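 24 h chemical exposure of transiently transfected HepG2 (MRTU library). RNA → oligo(dT) RT → PCR → 6-FAM labelling → HpaI cut → CE fluorescence. Positive-direction fit vs DMSO baseline; background internal-marker readout.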

[15] = target: Estrogen receptor (Homo sapiens) (UniProt P03372); assay: ATG_ERa_TRANS: Attagene TRANS-FACTORIAL HepG2 Assay for human Estrogen Receptor alpha (ERa) (AID 2282970; active = hit-call score of the fitted dose curve at least 0.9, where 1 is the maximum); settings: HepG2 Attagene TRANS ERa GAL4 reporter, mRNA
Method in brief: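 Reporter transcripts were measured 24 h after dosing by RT-PCR with fluorescent primer extension and capillary electrophoresis. The system is transiently transfected HepG2 expressing exogenous NR-Gal4 chimeras driving GAL4-UAS reporters; DMSO is the baseline.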

[16] = ATG_GAL4_TRANS: Attagene TRANS-FACTORIAL HepG2 Assay for GAL4 (Internal Marker) (AID 2282976; active = hit-call score of the fitted dose curve at least 0.9, where 1 is the maximum); settings: HepG2 Attagene TRANS GAL4 internal marker reporter
Method in brief: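 In transfected human HepG2 liver cells dosed 24 h, GAL4 reporter mRNA serves as a baseline marker. Detection by RT-PCR with fluorescent capillary electrophoresis, activity fitted upward relative to DMSO.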

[17] = ATG_PPRE_CIS: Attagene CIS-FACTORIAL HepG2 Assay for human Peroxisome Proliferator-activated Response Element (PPRE) (AID 2282958); settings: HepG2 PPRE cis-element reporter, Attagene transcription factor profiling; actives raise or lower the signal
Method in brief: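 Read-out: fluorescent reporter mRNA fragments resolved by capillary electrophoresis after RT-PCR. HepG2 cells carried transiently transfected PPRE-driven cis reporter constructs and were dosed for 24 h; gain or loss of signal fitted relative to DMSO.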

[18] = target: Steroid hormone receptor ERR1 (Homo sapiens) (UniProt P11474); assay: ATG_ERRa_TRANS: Attagene TRANS-FACTORIAL HepG2 Assay for human Estrogen-Related Receptor alpha (ERRa) (AID 2282971; active = hit-call score of the fitted dose curve at least 0.9, where 1 is the maximum); settings: HepG2 Attagene TRANS reporter, ERRa transactivation
Method in brief: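 Reporter transcripts from ERRa-Gal4 chimera activity measured in transiently transfected human HepG2 cells 24 hours after dosing, using RT-PCR with 6-FAM primer extension, HpaI digestion and capillary electrophoresis; DMSO is baseline.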

Sequence of Signal transducer and activator of transcription 3 (Homo sapiens) (P40763 whole entry, looked up): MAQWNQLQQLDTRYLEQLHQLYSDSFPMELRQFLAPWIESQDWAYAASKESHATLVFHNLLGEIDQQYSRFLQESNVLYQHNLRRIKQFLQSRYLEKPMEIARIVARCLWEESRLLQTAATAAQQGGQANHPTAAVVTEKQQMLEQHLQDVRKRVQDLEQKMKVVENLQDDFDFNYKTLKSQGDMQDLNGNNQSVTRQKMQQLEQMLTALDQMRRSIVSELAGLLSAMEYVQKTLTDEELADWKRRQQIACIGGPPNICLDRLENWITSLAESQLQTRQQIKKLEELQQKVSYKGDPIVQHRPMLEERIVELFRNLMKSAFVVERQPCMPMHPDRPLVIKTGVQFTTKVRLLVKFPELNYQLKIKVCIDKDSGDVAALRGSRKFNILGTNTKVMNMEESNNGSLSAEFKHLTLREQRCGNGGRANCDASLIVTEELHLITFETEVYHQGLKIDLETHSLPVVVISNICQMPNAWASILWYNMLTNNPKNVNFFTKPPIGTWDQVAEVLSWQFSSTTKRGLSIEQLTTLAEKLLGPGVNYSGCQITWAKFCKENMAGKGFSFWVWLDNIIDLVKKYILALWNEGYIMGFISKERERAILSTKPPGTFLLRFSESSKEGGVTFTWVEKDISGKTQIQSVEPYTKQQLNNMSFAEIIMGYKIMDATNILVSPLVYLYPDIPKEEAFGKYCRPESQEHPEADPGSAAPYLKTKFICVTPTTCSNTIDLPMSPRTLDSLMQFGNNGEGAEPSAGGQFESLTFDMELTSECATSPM
Sequence of Transcription factor Sp1 (Homo sapiens) (P08047 whole entry, looked up): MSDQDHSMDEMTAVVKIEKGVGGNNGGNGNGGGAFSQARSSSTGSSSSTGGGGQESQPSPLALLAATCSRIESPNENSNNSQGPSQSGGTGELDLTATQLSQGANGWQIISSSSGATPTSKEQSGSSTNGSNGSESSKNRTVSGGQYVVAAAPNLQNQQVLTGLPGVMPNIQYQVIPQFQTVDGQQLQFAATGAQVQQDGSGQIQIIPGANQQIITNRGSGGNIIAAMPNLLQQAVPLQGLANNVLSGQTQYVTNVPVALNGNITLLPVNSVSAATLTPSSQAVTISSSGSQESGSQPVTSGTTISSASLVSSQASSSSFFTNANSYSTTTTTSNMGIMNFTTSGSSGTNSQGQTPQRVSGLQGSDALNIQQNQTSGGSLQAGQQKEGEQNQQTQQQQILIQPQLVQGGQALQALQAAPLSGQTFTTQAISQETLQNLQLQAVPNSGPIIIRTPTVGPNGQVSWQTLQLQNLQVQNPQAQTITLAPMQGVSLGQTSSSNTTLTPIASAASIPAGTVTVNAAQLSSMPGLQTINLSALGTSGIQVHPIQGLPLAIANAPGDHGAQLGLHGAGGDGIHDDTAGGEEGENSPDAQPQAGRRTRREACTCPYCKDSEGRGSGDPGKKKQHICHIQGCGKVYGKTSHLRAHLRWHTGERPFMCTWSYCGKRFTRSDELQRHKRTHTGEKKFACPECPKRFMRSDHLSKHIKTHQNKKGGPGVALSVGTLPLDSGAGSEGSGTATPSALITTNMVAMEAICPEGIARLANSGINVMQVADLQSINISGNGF
Sequence of X-box-binding protein 1 (Homo sapiens) (P17861 whole entry, looked up): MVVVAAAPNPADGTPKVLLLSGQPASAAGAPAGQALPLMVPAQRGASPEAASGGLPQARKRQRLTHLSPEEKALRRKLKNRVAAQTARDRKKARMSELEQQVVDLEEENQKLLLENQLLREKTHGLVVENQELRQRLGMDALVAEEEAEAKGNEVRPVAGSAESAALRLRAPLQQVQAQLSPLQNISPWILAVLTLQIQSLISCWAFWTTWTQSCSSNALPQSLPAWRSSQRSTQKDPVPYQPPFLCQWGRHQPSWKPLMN
Sequence of Paired box protein Pax-6 (Homo sapiens) (P26367 whole entry, looked up): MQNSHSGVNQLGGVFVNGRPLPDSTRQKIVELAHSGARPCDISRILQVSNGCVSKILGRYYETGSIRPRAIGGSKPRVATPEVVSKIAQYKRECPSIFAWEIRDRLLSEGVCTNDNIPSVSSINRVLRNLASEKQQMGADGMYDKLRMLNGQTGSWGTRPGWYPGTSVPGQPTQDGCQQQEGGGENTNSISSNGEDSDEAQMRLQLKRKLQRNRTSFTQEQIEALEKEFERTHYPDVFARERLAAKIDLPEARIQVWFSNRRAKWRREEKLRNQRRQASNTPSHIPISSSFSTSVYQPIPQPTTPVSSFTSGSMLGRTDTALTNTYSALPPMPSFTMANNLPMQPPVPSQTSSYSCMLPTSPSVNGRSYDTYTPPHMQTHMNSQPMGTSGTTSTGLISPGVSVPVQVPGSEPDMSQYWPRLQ
Sequence of Estrogen receptor (Homo sapiens) (P03372 whole entry, looked up, the tested form may be a part): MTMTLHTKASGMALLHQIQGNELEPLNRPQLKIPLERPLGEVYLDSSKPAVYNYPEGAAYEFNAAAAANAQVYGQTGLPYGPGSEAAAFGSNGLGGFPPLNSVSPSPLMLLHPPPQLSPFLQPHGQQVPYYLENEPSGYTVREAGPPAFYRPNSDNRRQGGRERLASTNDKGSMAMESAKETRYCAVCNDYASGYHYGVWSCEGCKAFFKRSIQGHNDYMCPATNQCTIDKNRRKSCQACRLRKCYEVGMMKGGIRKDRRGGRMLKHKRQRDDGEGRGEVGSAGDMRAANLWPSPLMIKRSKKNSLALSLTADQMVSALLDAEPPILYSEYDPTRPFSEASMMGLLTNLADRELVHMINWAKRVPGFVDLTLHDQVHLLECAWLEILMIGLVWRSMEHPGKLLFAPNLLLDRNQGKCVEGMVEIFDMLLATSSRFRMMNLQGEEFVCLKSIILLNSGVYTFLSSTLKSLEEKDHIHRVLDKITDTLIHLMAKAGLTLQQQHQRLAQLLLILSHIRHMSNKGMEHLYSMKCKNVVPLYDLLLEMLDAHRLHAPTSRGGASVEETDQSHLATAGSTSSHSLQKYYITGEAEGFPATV
Sequence of Steroid hormone receptor ERR1 (Homo sapiens) (P11474 whole entry, looked up, the tested form may be a part): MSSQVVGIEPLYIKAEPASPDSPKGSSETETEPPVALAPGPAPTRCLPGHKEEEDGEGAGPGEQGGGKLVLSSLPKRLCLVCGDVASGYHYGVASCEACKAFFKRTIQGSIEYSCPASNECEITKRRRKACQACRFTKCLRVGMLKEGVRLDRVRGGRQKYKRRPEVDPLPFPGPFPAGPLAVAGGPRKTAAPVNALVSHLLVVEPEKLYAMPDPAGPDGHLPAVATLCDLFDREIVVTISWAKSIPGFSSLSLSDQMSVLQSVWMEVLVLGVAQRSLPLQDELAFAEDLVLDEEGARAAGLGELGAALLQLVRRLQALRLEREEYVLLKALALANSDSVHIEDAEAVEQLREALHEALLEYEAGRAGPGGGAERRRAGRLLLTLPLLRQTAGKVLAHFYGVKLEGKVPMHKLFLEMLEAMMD

SMILES	outcome [1]	AC50 [2]	outcome [3]	outcome [4]	outcome [5]	AC50 [6]	outcome [7]	outcome [8]	outcome [9]	outcome [10]	outcome [11]	outcome [12]	outcome [13]	outcome [14]	outcome [2]	outcome [6]	outcome [15]	outcome [16]	outcome [17]	outcome [18]
O=C(OCc1ccccc1)c1ccccc1O	inactive	77.9 µM (active)	inactive	inactive	inactive	128 µM (active)	inactive	inactive	inactive	inactive	inactive	inactive	inactive	inactive	–	–	–	–	–	–
CCO[Si](CCC#N)(OCC)OCC	inactive	–	inactive	inactive	inactive	–	inactive	inactive	inactive	inactive	inactive	–	inactive	–	inactive	inactive	inactive	inactive	–	–
CCCO	–	85.4 µM (active)	inactive	inactive	–	–	inactive	inactive	–	inactive	inactive	inactive	inactive	inactive	–	inactive	–	inactive	inactive	–
CC(O)CN (stereo not drawn)	–	–	inactive	inactive	inactive	–	inactive	inactive	–	inactive	–	inactive	inactive	inactive	inactive	inactive	inactive	inactive	–	inactive
CCCCOCCOCCO	–	–	inactive	inactive	inactive	–	inactive	–	inactive	inactive	inactive	inactive	inactive	inactive	inactive	inactive	inactive	inactive	–	–
ClCCOCCOCCCl	–	–	inactive	inactive	inactive	–	inactive	inactive	inactive	inactive	–	inactive	–	–	inactive	inactive	–	inactive	inactive	–
O=S(=O)(O)CCCN1CCOCC1	–	–	–	inactive	inactive	–	inactive	inactive	inactive	inactive	inactive	inactive	inactive	–	inactive	inactive	–	inactive	inactive	–
OCC=Cc1ccccc1	inactive	33.1 µM (active)	–	inactive	inactive	–	inactive	–	inactive	inactive	inactive	inactive	inactive	inactive	–	inactive	–	–	–	–
OCCCO	–	–	inactive	inactive	inactive	–	inactive	inactive	inactive	inactive	inactive	inactive	inactive	–	inactive	inactive	–	inactive	inactive	–
CC/C=C\CCCCO	inactive	–	inactive	inactive	inactive	–	inactive	–	inactive	inactive	inactive	inactive	inactive	inactive	inactive	inactive	inactive	inactive	–	–
C=C(C)C(=O)OCCC[Si](OC)(OC)OC	inactive	–	inactive	inactive	–	–	inactive	inactive	inactive	inactive	inactive	–	inactive	inactive	inactive	inactive	inactive	–	–	–
